Bioassay records deposited in PubChem by Milwaukee Institute for Drug Discovery.
NS3h inh CB = hepatitis C NS3 helicase inhibition, primary screen. NS3h Cy5-dT15 DNA binding, fluorescence polarization. inhibition, % at 100 µM. hit rate 1.6% among 16,000;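 active = inhibition above the average over every tested compound plus 3 SD, cut at about 40% in these data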
Cy5 interf NS3h = enhances or quenches Cy5 fluorescence in NS3h assay; Cy5-dT15 DNA with NS3h, fluorescence interference; actives lie on both sides; signal over control mean, under 1 quenches; fluorescence interference ratio at 100 µM; hit rate 6% among 16,000; AID 720488;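 active = compound fluorescence over control fluorescence at most 0.8, a quencher, or at least a set upper limit, an enhancer; inactive = ratio between 0.8 and the set upper limit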
* hit, by the source's call. Compounds with a hit are over-represented: about 7.6% of the library has one in this group of screens.

How did COC(=O)c1ccccc1NC(=O)c1cnn2c(C(F)(F)F)cc(-c3ccc(OC)c(OC)c3)nc12 do in these assays?
NS3h inh CB: 12; Cy5 interf NS3h: 0.68*

What do the screens show for `Cc1cc(C)cc(NC(=O)c2ccc(I)cc2)c1`?
NS3h inh CB: 12; Cy5 interf NS3h: 0.98

What do the screens show for `O=C(Nc1ccc2c(c1)C(=O)N(c1ccccc1)C2=O)c1ccc2c(c1)C(=O)N(c1ccccc1)C2=O`?
NS3h inh CB: -7; Cy5 interf NS3h: 1

How did COc1cccc(OC)c1OCCCCOc1c(OC)cccc1OC do in these assays?
NS3h inh CB: 4; Cy5 interf NS3h: 1.1

What do the screens show for `O=C(NC(=S)Nc1cccc(NC(=O)c2ccccc2Cl)c1)c1ccco1`?
NS3h inh CB: 44*; Cy5 interf NS3h: 0.87

What do the screens show for `C=C(C)c1cccc(C(C)(C)NC(=O)N2CCN(C/C=C/c3ccccc3)CC2)c1`?
NS3h inh CB: 10; Cy5 interf NS3h: 0.65*

How did O=C(c1cccc(C#Cc2ccccc2)c1)N1CCN(C/C=C/c2ccccc2)CC1 do in these assays?
NS3h inh CB: 17; Cy5 interf NS3h: 0.97

Results for O=c1oc(-c2cccc(F)c2)nc2ccc(Cc3ccc4nc(-c5cccc(F)c5)oc(=O)c4c3)cc12 ?
NS3h inh CB: 20; Cy5 interf NS3h: 0.77*

How did O=C(Nc1ccc(Cl)cn1)c1ccc(-c2ccc([N+](=O)[O-])cc2)o1 do in these assays?
NS3h inh CB: -16; Cy5 interf NS3h: 0.82

Results for CCOC(=O)c1c(-c2ccc(C)cc2)csc1NC(=O)C1CC1 ?
NS3h inh CB: 8; Cy5 interf NS3h: 1

What do the screens show for `CC(C)(C)c1ccc(OCC(=O)Nc2cccc(OC(F)(F)F)c2)cc1`?
NS3h inh CB: 7; Cy5 interf NS3h: 1

Results for CC1C(c2ccccc2)NC(c2ccccc2)C(C)C1(O)c1ccccc1 (stereo unspecified) ?
NS3h inh CB: 4; Cy5 interf NS3h: 0.68*

Results for Cc1ccc(NC(=O)C(=O)NCCN2CCN(S(C)(=O)=O)CC2)cc1 ?
NS3h inh CB: 9; Cy5 interf NS3h: 0.96

How did COc1ccc(S(=O)(=O)N(CC(=O)Nc2ccc(Br)cc2)c2ccc(C)cc2)cc1OC do in these assays?
NS3h inh CB: 17; Cy5 interf NS3h: 0.68*

How did CN(c1ccccc1)c1ccc(C=C2C(=O)NC(=O)NC2=O)cc1 do in these assays?
NS3h inh CB: 46*; Cy5 interf NS3h: 1.1

How did O=C(COC(=O)c1cccc(N2C(=O)CCC2=O)c1)c1ccccc1 do in these assays?
NS3h inh CB: -7; Cy5 interf NS3h: 1

What do the screens show for `CCCOc1ccccc1NC(=NS(=O)(=O)c1ccc(C)cc1)Nc1nc(C)cc(C)n1`?
NS3h inh CB: 6; Cy5 interf NS3h: 0.93

Results for c1ccc(Cn2c(CSc3nc4ccccc4o3)nc3ccccc32)cc1 ?
NS3h inh CB: 1; Cy5 interf NS3h: 0.98

Results for CC(=O)Nc1ccc(NC(=O)c2ccc(C(F)(F)F)cc2)cc1 ?
NS3h inh CB: 12; Cy5 interf NS3h: 0.76*

What do the screens show for `Cc1ccccc1/C=C1\SC(=S)N(C(C(=O)O)C(C)C)C1=O` (stereo unspecified)?
NS3h inh CB: 8; Cy5 interf NS3h: 1

How did O=C(O)c1ccc(C(=O)NCc2ccccc2)c(C(=O)O)c1 do in these assays?
NS3h inh CB: -8; Cy5 interf NS3h: 1

How did Cc1cc([N+](=O)[O-])ccc1-c1ccc(/C=C2/C(=O)NC(=S)N(c3ccc(Cl)cc3)C2=O)o1 do in these assays?
NS3h inh CB: 6; Cy5 interf NS3h: 1.2

How did COc1ccc(OC)c(/C=C2/SC(=S)N(CNc3cccc(Cl)c3)C2=O)c1 do in these assays?
NS3h inh CB: 22; Cy5 interf NS3h: 0.6*

How did Cc1ccc(C(=O)Nc2c(C(=O)Nc3ccccc3)cnn2-c2ccccc2)cc1 do in these assays?
NS3h inh CB: 12; Cy5 interf NS3h: 0.93

Results for CCOc1ccc2nc(SCC(=O)Nc3ccc(OC)cc3OC)sc2c1 ?
NS3h inh CB: 7; Cy5 interf NS3h: 0.94

What do the screens show for `COC(=O)c1cccc(NC(=O)/C=C/c2ccccc2)c1`?
NS3h inh CB: 17; Cy5 interf NS3h: 1.1

What do the screens show for `CCc1cc(=O)oc2cc(C)cc(OCC(=O)c3ccccc3)c12`?
NS3h inh CB: -4; Cy5 interf NS3h: 1.3*

Results for N#Cc1c(NC(=O)C(c2ccccc2)c2ccccc2)sc2c1CCC2 ?
NS3h inh CB: 6; Cy5 interf NS3h: 1.1

How did Cc1nnc(SCC(=O)Nc2ccccc2[N+](=O)[O-])[nH]c1=O do in these assays?
NS3h inh CB: -1; Cy5 interf NS3h: 1

What do the screens show for `O=C(NCCN1CCOCC1)c1cnn2c1NC(c1ccco1)CC2C(F)(F)F` (stereo unspecified)?
NS3h inh CB: 0; Cy5 interf NS3h: 1

Results for NC(=O)CSc1nc2ccc(Br)cc2[nH]1 ?
NS3h inh CB: -14; Cy5 interf NS3h: 0.96

What do the screens show for `COc1ccc(N(CC(=O)Nc2ccccc2)S(C)(=O)=O)cc1Cl`?
NS3h inh CB: 10; Cy5 interf NS3h: 1

Results for CCOc1ccc2nc(SCC(=O)c3ccc(C)cc3C)sc2c1 ?
NS3h inh CB: 4; Cy5 interf NS3h: 0.76*

What do the screens show for `O=C1C(=C/C(Br)=C/c2ccccc2)SC(=S)N1Cc1ccccc1`?
NS3h inh CB: 8; Cy5 interf NS3h: 1.1

What do the screens show for `CCc1ccc(/C=C2\C(=O)NN(c3ccccc3)C2=O)cc1`?
NS3h inh CB: 22; Cy5 interf NS3h: 1

What do the screens show for `COc1cc(/C=N\n2nnnc2N)ccc1OCc1c(C)no[n+]1[O-]`?
NS3h inh CB: 12; Cy5 interf NS3h: 1.1

What do the screens show for `O=S(=O)(Nc1ccc(Br)cn1)c1ccccc1`?
NS3h inh CB: 15; Cy5 interf NS3h: 1.1

Results for CC(=O)N1C(=O)/C(=C2/SC(=Nc3ccc(Br)cc3)NC2=O)c2ccccc21 ?
NS3h inh CB: 10; Cy5 interf NS3h: 1.2*

Results for CCC(=O)Nc1ccc(C(=O)Nc2c[nH]c(=O)[nH]c2=O)cc1 ?
NS3h inh CB: 10; Cy5 interf NS3h: 1.2

How did COc1cccc(OCCOc2cccc(/C=C3/SC(=S)NC3=O)c2)c1 do in these assays?
NS3h inh CB: 20; Cy5 interf NS3h: 0.92

What do the screens show for `CCc1cc(=O)oc2cc(OCC(=O)C(C)(C)C)ccc12`?
NS3h inh CB: 11; Cy5 interf NS3h: 0.89

Results for Cc1cc([N+](=O)[O-])ccc1NS(=O)(=O)c1cc(Cl)ccc1Cl ?
NS3h inh CB: 4; Cy5 interf NS3h: 1

What do the screens show for `Cc1cc(C)c(/C=N\O)c(C)c1/C=N\O`?
NS3h inh CB: -1; Cy5 interf NS3h: 0.69*

How did COc1cc(C(=O)NCCC(C)C)c([N+](=O)[O-])cc1OC do in these assays?
NS3h inh CB: 3; Cy5 interf NS3h: 0.98

How did O=C(Oc1ccc(-c2nc3ccccc3[nH]2)cc1)c1ccc(Cl)cc1 do in these assays?
NS3h inh CB: 15; Cy5 interf NS3h: 0.88

How did Nc1nnc(SCc2ccc([N+](=O)[O-])cc2)s1 do in these assays?
NS3h inh CB: 11; Cy5 interf NS3h: 0.72*

What do the screens show for `O=C(O)/C=C/c1cccc(NS(=O)(=O)c2ccccc2)c1`?
NS3h inh CB: 1; Cy5 interf NS3h: 1.1

How did Cc1nc(Nc2nc(O)cc(=O)[nH]2)nc2c(C)cccc12 do in these assays?
NS3h inh CB: -4; Cy5 interf NS3h: 0.64*

What do the screens show for `C/C(=N/N=C\c1cccc([N+](=O)[O-])c1)C1C(=O)c2ccccc2C1=O`?
NS3h inh CB: 9; Cy5 interf NS3h: 0.62*

How did CN(C1=NC(=O)/C(=C\C(Cl)=C\c2ccc([N+](=O)[O-])cc2)S1)c1ccc(O)cc1 do in these assays?
NS3h inh CB: 1; Cy5 interf NS3h: 0.4*

What do the screens show for `C/C(=N/N=C1\NC(=O)C(CC(=O)Nc2ccccc2C)S1)c1ccc(F)cc1` (stereo unspecified)?
NS3h inh CB: 2; Cy5 interf NS3h: 1

Results for Cc1cccc(C(=O)Nc2sc3c(c2C(=O)N2CCN(C)CC2)CCCCC3)c1 ?
NS3h inh CB: 3; Cy5 interf NS3h: 1.1
